Experimental data reported in paper doi:10.1101/2024.03.05.583629.

Tests used:
pT7_6His-AlfaTag-HOXD13 = pT7_6His-AlfaTag-HOXD13 (human, UniProt P35453 263-343); assay: PADIT-seq; settings: dsDNA, one strand shown
pT7_6His-AlfaTag-ZIF268 = pT7_6His-AlfaTag-ZIF268 (human, UniProt P18146 335-423); assay: PADIT-seq; settings: dsDNA, one strand shown

pT7_6His-AlfaTag-HOXD13, sequence (P35453 263-343): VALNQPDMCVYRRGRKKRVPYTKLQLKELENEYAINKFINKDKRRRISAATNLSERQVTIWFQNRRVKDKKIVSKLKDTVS

Row | Sequence | binding signal (pT7_6His-AlfaTag-HOXD13) | binding signal (pT7_6His-AlfaTag-ZIF268)
1 | CTCGAGGATATCAAGATCTGGCCTCGGCGCCGTAAAAGGAACCTCTAGCTAGCCGACTCACTATAGGGATAATCGCCCTGAGCAAAGACC | 1.76 ± 0.0756 log2FC | –
2 | CTCGAGGATATCAAGATCTGGCCTCGGCCCGTTAAAAGGAACCTCTAGCTAGCCGACTCACTATAGGGATAATCGCCCTGAGCAAAGACC | 2.37 ± 0.0792 log2FC | –
3 | CTCGAGGATATCAAGATCTGGCCTCGGCTGAGTAAAAGGAACCTCTAGCTAGCCGACTCACTATAGGGATAATCGCCCTGAGCAAAGACC | 0.229 ± 0.0993 log2FC | –
4 | CTCGAGGATATCAAGATCTGGCCTCGGCGGCGTAAAAGGAACCTCTAGCTAGCCGACTCACTATAGGGATAATCGCCCTGAGCAAAGACC | 0.246 ± 0.0968 log2FC | –
5 | CTCGAGGATATCAAGATCTGGCCTCGGCCGCCCATTAGGAACCTCTAGCTAGCCGACTCACTATAGGGATAATCGCCCTGAGCAAAGACC | -0.218 ± 0.102 log2FC | –
6 | CTCGAGGATATCAAGATCTGGCCTCGGCATTTTAGGCGGAACCTCTAGCTAGCCGACTCACTATAGGGATAATCGCCCTGAGCAAAGACC | -0.396 ± 0.116 log2FC | –
7 | CTCGAGGATATCAAGATCTGGCCTCGGCGTTTTATCTGGAACCTCTAGCTAGCCGACTCACTATAGGGATAATCGCCCTGAGCAAAGACC | 0.898 ± 0.106 log2FC | –
8 | CTCGAGGATATCAAGATCTGGCCTCGGCTTTTTAAAAGGAACCTCTAGCTAGCCGACTCACTATAGGGATAATCGCCCTGAGCAAAGACC | 2.52 ± 0.0678 log2FC | –
9 | CTCGAGGATATCAAGATCTGGCCTCGGCAATGTAAAAGGAACCTCTAGCTAGCCGACTCACTATAGGGATAATCGCCCTGAGCAAAGACC | 0.947 ± 0.0815 log2FC | –
10 | CTCGAGGATATCAAGATCTGGCCTCGGCATTTTATGAGGAACCTCTAGCTAGCCGACTCACTATAGGGATAATCGCCCTGAGCAAAGACC | 3.3 ± 0.0767 log2FC | –
11 | CTCGAGGATATCAAGATCTGGCCTCGGCGTTTTAGCGGGAACCTCTAGCTAGCCGACTCACTATAGGGATAATCGCCCTGAGCAAAGACC | -0.00405 ± 0.124 log2FC | –
12 | CTCGAGGATATCAAGATCTGGCCTCGGCATTTTAGAAGGAACCTCTAGCTAGCCGACTCACTATAGGGATAATCGCCCTGAGCAAAGACC | 0.382 ± 0.0937 log2FC | –
13 | CTCGAGGATATCAAGATCTGGCCTCGGCTTTTTACACGGAACCTCTAGCTAGCCGACTCACTATAGGGATAATCGCCCTGAGCAAAGACC | 2.25 ± 0.079 log2FC | –
14 | CTCGAGGATATCAAGATCTGGCCTCGGCCTTTTAGATGGAACCTCTAGCTAGCCGACTCACTATAGGGATAATCGCCCTGAGCAAAGACC | 0.264 ± 0.0998 log2FC | –
15 | CTCGAGGATATCAAGATCTGGCCTCGGCCGCGTGCGCGGAACCTCTAGCTAGCCGACTCACTATAGGGATAATCGCCCTGAGCAAAGACC | -0.99 ± 0.127 log2FC | –
16 | CTCGAGGATATCAAGATCTGGCCTCGGCATTTTACCTGGAACCTCTAGCTAGCCGACTCACTATAGGGATAATCGCCCTGAGCAAAGACC | -0.0491 ± 0.129 log2FC | –
17 | CTCGAGGATATCAAGATCTGGCCTCGGCCTTTTATCTGGAACCTCTAGCTAGCCGACTCACTATAGGGATAATCGCCCTGAGCAAAGACC | 0.811 ± 0.0782 log2FC | –
18 | CTCGAGGATATCAAGATCTGGCCTCGGCATTTTAGAGGGAACCTCTAGCTAGCCGACTCACTATAGGGATAATCGCCCTGAGCAAAGACC | 1.43 ± 0.0957 log2FC | –
19 | CTCGAGGATATCAAGATCTGGCCTCGGCCGCCCAACAGGAACCTCTAGCTAGCCGACTCACTATAGGGATAATCGCCCTGAGCAAAGACC | -0.724 ± 0.117 log2FC | –

Row | Sequence | binding signal (pT7_6His-AlfaTag-HOXD13) | binding signal (pT7_6His-AlfaTag-ZIF268)
20 | CTCGAGGATATCAAGATCTGGCCTCGGCGTTTTACATGGAACCTCTAGCTAGCCGACTCACTATAGGGATAATCGCCCTGAGCAAAGACC | 2.03 ± 0.0856 log2FC | –
21 | CTCGAGGATATCAAGATCTGGCCTCGGCCTTTTATGTGGAACCTCTAGCTAGCCGACTCACTATAGGGATAATCGCCCTGAGCAAAGACC | 2.69 ± 0.0743 log2FC | –
22 | CTCGAGGATATCAAGATCTGGCCTCGGCCTTTTAGGCGGAACCTCTAGCTAGCCGACTCACTATAGGGATAATCGCCCTGAGCAAAGACC | -0.31 ± 0.108 log2FC | –
23 | CTCGAGGATATCAAGATCTGGCCTCGGCCTTTTACCCGGAACCTCTAGCTAGCCGACTCACTATAGGGATAATCGCCCTGAGCAAAGACC | -0.00238 ± 0.0891 log2FC | –
24 | CTCGAGGATATCAAGATCTGGCCTCGGCAACTTAAAAGGAACCTCTAGCTAGCCGACTCACTATAGGGATAATCGCCCTGAGCAAAGACC | 0.617 ± 0.0872 log2FC | –
25 | CTCGAGGATATCAAGATCTGGCCTCGGCTTTTTAGGTGGAACCTCTAGCTAGCCGACTCACTATAGGGATAATCGCCCTGAGCAAAGACC | -0.0749 ± 0.107 log2FC | –
26 | CTCGAGGATATCAAGATCTGGCCTCGGCGCGTATGCGGGAACCTCTAGCTAGCCGACTCACTATAGGGATAATCGCCCTGAGCAAAGACC | -1.09 ± 0.121 log2FC | –
27 | CTCGAGGATATCAAGATCTGGCCTCGGCGCCTTAAAAGGAACCTCTAGCTAGCCGACTCACTATAGGGATAATCGCCCTGAGCAAAGACC | 0.578 ± 0.0742 log2FC | –
28 | CTCGAGGATATCAAGATCTGGCCTCGGCTGATGGGCGGGAACCTCTAGCTAGCCGACTCACTATAGGGATAATCGCCCTGAGCAAAGACC | -0.976 ± 0.109 log2FC | –
29 | CTCGAGGATATCAAGATCTGGCCTCGGCCGCCCAGGCGGAACCTCTAGCTAGCCGACTCACTATAGGGATAATCGCCCTGAGCAAAGACC | -0.81 ± 0.134 log2FC | –
30 | CTCGAGGATATCAAGATCTGGCCTCGGCTTTTTATGAGGAACCTCTAGCTAGCCGACTCACTATAGGGATAATCGCCCTGAGCAAAGACC | 3.46 ± 0.0792 log2FC | –
31 | CTCGAGGATATCAAGATCTGGCCTCGGCATTTTAGGTGGAACCTCTAGCTAGCCGACTCACTATAGGGATAATCGCCCTGAGCAAAGACC | 0.159 ± 0.111 log2FC | –
32 | CTCGAGGATATCAAGATCTGGCCTCGGCTTTTTAGGAGGAACCTCTAGCTAGCCGACTCACTATAGGGATAATCGCCCTGAGCAAAGACC | 1.41 ± 0.0944 log2FC | –
33 | CTCGAGGATATCAAGATCTGGCCTCGGCTTTCTAAAAGGAACCTCTAGCTAGCCGACTCACTATAGGGATAATCGCCCTGAGCAAAGACC | -0.511 ± 0.118 log2FC | –
34 | CTCGAGGATATCAAGATCTGGCCTCGGCTTTTTAAGAGGAACCTCTAGCTAGCCGACTCACTATAGGGATAATCGCCCTGAGCAAAGACC | 2.84 ± 0.0822 log2FC | –
35 | CTCGAGGATATCAAGATCTGGCCTCGGCCGCCCAGTCGGAACCTCTAGCTAGCCGACTCACTATAGGGATAATCGCCCTGAGCAAAGACC | -0.955 ± 0.134 log2FC | –
36 | CTCGAGGATATCAAGATCTGGCCTCGGCGTAGTAAAAGGAACCTCTAGCTAGCCGACTCACTATAGGGATAATCGCCCTGAGCAAAGACC | 2.18 ± 0.0733 log2FC | –
37 | CTCGAGGATATCAAGATCTGGCCTCGGCTTTTTAGGGGGAACCTCTAGCTAGCCGACTCACTATAGGGATAATCGCCCTGAGCAAAGACC | 1.5 ± 0.0951 log2FC | –
38 | CTCGAGGATATCAAGATCTGGCCTCGGCCTTTTAGCGGGAACCTCTAGCTAGCCGACTCACTATAGGGATAATCGCCCTGAGCAAAGACC | 0.142 ± 0.0994 log2FC | –

Row | Sequence | binding signal (pT7_6His-AlfaTag-HOXD13) | binding signal (pT7_6His-AlfaTag-ZIF268)
39 | CTCGAGGATATCAAGATCTGGCCTCGGCCAAATAAAAGGAACCTCTAGCTAGCCGACTCACTATAGGGATAATCGCCCTGAGCAAAGACC | 2.65 ± 0.0828 log2FC | –
40 | CTCGAGGATATCAAGATCTGGCCTCGGCGTTTTAATCGGAACCTCTAGCTAGCCGACTCACTATAGGGATAATCGCCCTGAGCAAAGACC | 0.636 ± 0.0931 log2FC | –
41 | CTCGAGGATATCAAGATCTGGCCTCGGCGCGTGGCGAGGAACCTCTAGCTAGCCGACTCACTATAGGGATAATCGCCCTGAGCAAAGACC | -0.862 ± 0.192 log2FC | –
42 | CTCGAGGATATCAAGATCTGGCCTCGGCTTAGTAAAAGGAACCTCTAGCTAGCCGACTCACTATAGGGATAATCGCCCTGAGCAAAGACC | 1.23 ± 0.0947 log2FC | –
43 | CTCGAGGATATCAAGATCTGGCCTCGGCTTGTTAAAAGGAACCTCTAGCTAGCCGACTCACTATAGGGATAATCGCCCTGAGCAAAGACC | 3.01 ± 0.0792 log2FC | –
44 | CTCGAGGATATCAAGATCTGGCCTCGGCCTTTTAACCGGAACCTCTAGCTAGCCGACTCACTATAGGGATAATCGCCCTGAGCAAAGACC | 1.24 ± 0.0724 log2FC | –
45 | CTCGAGGATATCAAGATCTGGCCTCGGCATTATAAAAGGAACCTCTAGCTAGCCGACTCACTATAGGGATAATCGCCCTGAGCAAAGACC | 2.37 ± 0.0729 log2FC | –
46 | CTCGAGGATATCAAGATCTGGCCTCGGCCTTTTACAGGGAACCTCTAGCTAGCCGACTCACTATAGGGATAATCGCCCTGAGCAAAGACC | 2.83 ± 0.0828 log2FC | –
47 | CTCGAGGATATCAAGATCTGGCCTCGGCTATATAAAAGGAACCTCTAGCTAGCCGACTCACTATAGGGATAATCGCCCTGAGCAAAGACC | 2.63 ± 0.0902 log2FC | –
48 | CTCGAGGATATCAAGATCTGGCCTCGGCTGGGTAAAAGGAACCTCTAGCTAGCCGACTCACTATAGGGATAATCGCCCTGAGCAAAGACC | -0.514 ± 0.0905 log2FC | –
49 | CTCGAGGATATCAAGATCTGGCCTCGGCCTTTTACCTGGAACCTCTAGCTAGCCGACTCACTATAGGGATAATCGCCCTGAGCAAAGACC | -0.0573 ± 0.0997 log2FC | –
50 | CTCGAGGATATCAAGATCTGGCCTCGGCGGGCTAAAAGGAACCTCTAGCTAGCCGACTCACTATAGGGATAATCGCCCTGAGCAAAGACC | -0.851 ± 0.105 log2FC | –
51 | CTCGAGGATATCAAGATCTGGCCTCGGCGTTTTACTTGGAACCTCTAGCTAGCCGACTCACTATAGGGATAATCGCCCTGAGCAAAGACC | 1.25 ± 0.0875 log2FC | –
52 | CTCGAGGATATCAAGATCTGGCCTCGGCCGCCCAATGGGAACCTCTAGCTAGCCGACTCACTATAGGGATAATCGCCCTGAGCAAAGACC | -0.785 ± 0.113 log2FC | 0.0226 ± 0.0907 log2FC
53 | CTCGAGGATATCAAGATCTGGCCTCGGCGACCCACGCGGAACCTCTAGCTAGCCGACTCACTATAGGGATAATCGCCCTGAGCAAAGACC | -1.05 ± 0.109 log2FC | 0.214 ± 0.0833 log2FC
54 | CTCGAGGATATCAAGATCTGGCCTCGGCACCATAAAAGGAACCTCTAGCTAGCCGACTCACTATAGGGATAATCGCCCTGAGCAAAGACC | 2.69 ± 0.0753 log2FC | 0.0345 ± 0.0841 log2FC
55 | CTCGAGGATATCAAGATCTGGCCTCGGCCGCCTACGCGGAACCTCTAGCTAGCCGACTCACTATAGGGATAATCGCCCTGAGCAAAGACC | -0.992 ± 0.109 log2FC | 1.76 ± 0.0783 log2FC
56 | CTCGAGGATATCAAGATCTGGCCTCGGCTTTTTAGAAGGAACCTCTAGCTAGCCGACTCACTATAGGGATAATCGCCCTGAGCAAAGACC | 0.559 ± 0.108 log2FC | 0.0735 ± 0.104 log2FC
